Reference: PubChem BioAssay (NCI)
The panel holds about 79,000 compounds, 15% with a hit somewhere; the sample as a whole holds those more often. Unmarked numbers belong to inactive results. Active and inactive are the calls of the source. No stated cut-off is given here; in the data, active means growth inhibition above about 70%; inactive means the rest.

What was measured:
[1] = NCI Yeast Anticancer Drug Screen. Data for the rad52 strain (AID 147);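 further: 0% = growth of vehicle-treated control cultures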; settings: S. cerevisiae rad52 mutant growth inhibition, stronger effect = higher value
Summary of the method: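 Inhibition of yeast growth, referenced to vehicle controls, was the measured output for a strain with defective DNA damage repair.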

[2] = NCI Yeast Anticancer Drug Screen. Data for the wt1 strain (AID 149);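 further: 0% = growth of vehicle-treated wt1 cultures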; settings: S. cerevisiae wt1 strain (SPY 50644) growth inhibition, stronger effect = higher value
Summary of the method: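 wt1 strain grown with compound or vehicle; inhibition taken from the growth difference.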

[3] = NCI Yeast Anticancer Drug Screen. Data for the rad50EPP+ strain (AID 151);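 further: 0% = growth of vehicle-treated control cultures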; settings: S. cerevisiae rad50 mutant strain, stronger effect = higher value
Summary of the method: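 Genetically defined yeast (rad50EPP+, DNA damage repair alteration) is grown with compound, and inhibition of growth is expressed relative to vehicle-treated controls.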

[4] = NCI Yeast Anticancer Drug Screen. Data for the mgt1 strain (AID 153); settings: S. cerevisiae mgt1 mutant growth inhibition, stronger effect = higher value
Summary of the method: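 In the mgt1 strain, test compounds were added and growth inhibition was determined relative to vehicle-treated controls.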

[5] = NCI Yeast Anticancer Drug Screen. Data for the rad50 strain (AID 155);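 further: 0% = growth of vehicle-only cultures of the same strain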; settings: S. cerevisiae rad50 strain growth inhibition, stronger effect = higher value
Summary of the method: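 DNA repair mutant yeast, compound exposure, growth read-out; inhibition is taken relative to vehicle.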

[6] = NCI Yeast Anticancer Drug Screen. Data for the mec2-1 strain (AID 157); settings: S. cerevisiae mec2-1 strain, stronger effect = higher value
Summary of the method: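 Each compound was tested on mec2-1 yeast, a strain altered in DNA damage repair or cell cycle control. Growth inhibition is reported relative to vehicle.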

[7] = NCI Yeast Anticancer Drug Screen. Data for the rad14 strain (AID 159);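 further: 0% = growth of vehicle-treated control cultures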; settings: S. cerevisiae rad14 strain growth inhibition, stronger effect = higher value
Summary of the method: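 DNA repair-defective yeast, compound-exposed; % growth inhibition derived by comparison with vehicle-treated controls.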

[8] = NCI Yeast Anticancer Drug Screen. Data for the sgs1 mgt1 strain (AID 161);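 further: 0% = growth of cultures given vehicle only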; settings: S. cerevisiae sgs1 mgt1 strain, stronger effect = higher value
Summary of the method: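 Test agents were incubated with a DNA-repair-mutant yeast strain. Growth was then read and compared against vehicle-treated controls.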

[9] = NCI Yeast Anticancer Drug Screen. Data for the CLN2oe strain (AID 163);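 further: 0% = growth of vehicle-only control cultures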; settings: S. cerevisiae CLN2oe strain, stronger effect = higher value
Summary of the method: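 First, the altered yeast strain was treated with each compound; second, its growth was measured; finally, inhibition was derived by comparison with vehicle controls.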

[10] = NCI Yeast Anticancer Drug Screen. Data for the cln2 rad14 strain (AID 165);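 further: 0% = growth equal to vehicle treated cultures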; settings: S. cerevisiae cln2 rad14 strain, stronger effect = higher value
Summary of the method: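 Test compounds were added to cln2 rad14 yeast cultures; inhibition of growth was then determined by comparison with vehicle treatment.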

[11] = NCI Yeast Anticancer Drug Screen. Data for the bub3 strain (AID 167); settings: S. cerevisiae bub3 mutant strain, stronger effect = higher value
Summary of the method: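 In this screen, a yeast mutant lacking normal mitotic checkpoint function is challenged with compound. Relative growth versus vehicle gives the inhibition value.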

[12] = NCI Yeast Anticancer Drug Screen. Data for the wt2 strain (AID 169);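 further: 0% = growth of vehicle-treated yeast cultures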; settings: S. cerevisiae wt2 strain growth inhibition, stronger effect = higher value
Summary of the method: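 The panel's yeast strains carry defined changes in DNA repair or cell cycle genes. Each strain is grown with compound, and growth loss is scored relative to vehicle.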

[13] = NCI Yeast Anticancer Drug Screen. Data for the mlh1 strain (AID 171);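 further: 0% = growth of vehicle-treated control cultures of the same strain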; settings: S. cerevisiae mlh1 strain growth inhibition, stronger effect = higher value
Summary of the method: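 Inhibition values reflect reduced yeast growth in the presence of compound, referenced to vehicle controls, using a strain chosen for its alteration in DNA repair or cell cycle control.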

[14] = NCI Yeast Anticancer Drug Screen. Data for the rad18 strain (AID 177); settings: S. cerevisiae rad18 mutant growth inhibition, stronger effect = higher value
Summary of the method: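 Steps: expose repair-mutant yeast to compound; measure growth; express as inhibition relative to vehicle control.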

[15] = NCI Yeast Anticancer Drug Screen. Data for the sgs1 strain (AID 173);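 further: 0% = growth of vehicle-only control cultures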; settings: S. cerevisiae sgs1 mutant, stronger effect = higher value
Summary of the method: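 Vehicle-treated cultures served as reference for growth inhibition of a yeast strain altered in DNA damage repair or cell cycle control after compound exposure.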

[16] = NCI Yeast Anticancer Drug Screen. Data for the mlh1 rad18 strain (AID 175); settings: S. cerevisiae mlh1 rad18 strain growth inhibition, stronger effect = higher value
Summary of the method: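 Inhibition values reflect reduced growth of mutant yeast versus vehicle-treated controls following compound exposure; the mutations affect DNA damage repair.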

[17] = at 5.0 µM (retest, dose inferred, filed as 0.5)
[18] = at 50.0 µM (retest, dose inferred, filed as 5.0)

Work on `O=C1OC(C2=CC(=O)c3ccccc3C2=O)C(Cl)=C1Cl` (stereo not drawn) yielded a growth inhibition ([1]; at 1.2 µM) of 3%, a growth inhibition ([1]; at 3.7 µM) of 15% and a growth inhibition ([1]; at 11.0 µM) of 46%. For the same molecule, the growth inhibition ([1]; at 33.0 µM) was 89% (active), the growth inhibition ([1]; at 100.0 µM) was 91% (active) and the growth inhibition ([2]; at 1.2 µM) was 1%. The growth inhibition ([2]; at 3.7 µM) was 9%, the growth inhibition ([2]; at 11.0 µM) was 9% and the growth inhibition ([2]; at 33.0 µM) was 14%. It also gave a growth inhibition ([2]; at 100.0 µM) of 28%, a growth inhibition ([3]; at 1.2 µM) of 3% and a growth inhibition ([3]; at 3.7 µM) of 13%. The growth inhibition ([3]; at 11.0 µM) was 47%, the growth inhibition ([3]; at 33.0 µM) was 81% (active) and the growth inhibition ([3]; at 100.0 µM) was 82% (active). The growth inhibition ([4]; at 1.2 µM) was -1%, the growth inhibition ([4]; at 3.7 µM) was 0% and the growth inhibition ([4]; at 11.0 µM) was 1%. It also gave a growth inhibition ([4]; at 33.0 µM) of 12%, a growth inhibition ([4]; at 100.0 µM) of 24% and a growth inhibition ([5]; at 1.2 µM) of 0%. For the same molecule, the growth inhibition ([5]; at 3.7 µM) was 1%, the growth inhibition [5, 17] was 5% and the growth inhibition ([5]; at 11.0 µM) was 11%. The growth inhibition ([5]; at 33.0 µM) was 30%, the growth inhibition [5, 18] was 44% and the growth inhibition ([5]; at 50.0 µM) was 86.3% (active). The growth inhibition ([5]; at 100.0 µM) was 47%, the growth inhibition ([6]; at 1.2 µM) was -1% and the growth inhibition ([6]; at 3.7 µM) was 6%. The growth inhibition [6, 17] was 1%, the growth inhibition ([6]; at 11.0 µM) was 14% and the growth inhibition ([6]; at 33.0 µM) was 34%. The growth inhibition [6, 18] was 47%, the growth inhibition ([6]; at 50.0 µM) was 80.9% (active) and the growth inhibition ([6]; at 100.0 µM) was 56%. The growth inhibition ([7]; at 1.2 µM) was 0%, the growth inhibition ([7]; at 3.7 µM) was 4% and the growth inhibition ([7]; at 11.0 µM) was 12%. The growth inhibition ([7]; at 33.0 µM) was 37%, the growth inhibition ([7]; at 100.0 µM) was 69% and the growth inhibition [8, 17] was 17%. For the same molecule, the growth inhibition [8, 18] was 78% (active), the growth inhibition ([8]; at 50.0 µM) was 95.5% (active) and the growth inhibition ([9]; at 1.2 µM) was -2%. It also gave a growth inhibition ([9]; at 3.7 µM) of -13%, a growth inhibition ([9]; at 11.0 µM) of -4% and a growth inhibition ([9]; at 33.0 µM) of 12%. It also gave a growth inhibition ([9]; at 100.0 µM) of 30%, a growth inhibition [10, 17] of 0% and a growth inhibition [10, 18] of 51%. For the same molecule, the growth inhibition ([10]; at 50.0 µM) was 95.3% (active), the growth inhibition ([11]; at 1.2 µM) was 3% and the growth inhibition ([11]; at 3.7 µM) was -1%. It also gave a growth inhibition [11, 17] of -1%, a growth inhibition ([11]; at 11.0 µM) of -2% and a growth inhibition ([11]; at 33.0 µM) of 2%. The growth inhibition [11, 18] was 6%, the growth inhibition ([11]; at 50.0 µM) was 57.4% and the growth inhibition ([11]; at 100.0 µM) was 12%. The growth inhibition ([12]; at 1.2 µM) was 1%, the growth inhibition ([12]; at 3.7 µM) was 1% and the growth inhibition ([12]; at 11.0 µM) was 4%. It also gave a growth inhibition ([12]; at 33.0 µM) of 13%, a growth inhibition ([12]; at 100.0 µM) of 36% and a growth inhibition ([13]; at 1.2 µM) of -2%. The growth inhibition ([13]; at 3.7 µM) was 3%, the growth inhibition ([13]; at 11.0 µM) was 6% and the growth inhibition ([13]; at 33.0 µM) was 22%. For the same molecule, the growth inhibition ([13]; at 100.0 µM) was 13%, the growth inhibition ([14]; at 1.2 µM) was 31% and the growth inhibition ([14]; at 3.7 µM) was 79% (active). The growth inhibition ([14]; at 11.0 µM) was 92% (active), the growth inhibition ([14]; at 33.0 µM) was 95% (active) and the growth inhibition ([14]; at 100.0 µM) was 94% (active).
In the case of `Nc1cc(N)c(N=Nc2cccc3c(S(=O)(=O)O)cccc23)cc1N=Nc1cc([N+](=O)[O-])ccc1O`, the growth inhibition ([1]; at 1.2 µM) is reported as 32%, the growth inhibition ([1]; at 3.7 µM) is reported as 26% and the growth inhibition ([1]; at 11.0 µM) is reported as 17%. It also gave a growth inhibition ([1]; at 33.0 µM) of -23%, a growth inhibition ([1]; at 100.0 µM) of 56% and a growth inhibition ([2]; at 1.2 µM) of 7%. It also gave a growth inhibition ([2]; at 3.7 µM) of 13%, a growth inhibition ([2]; at 11.0 µM) of 7% and a growth inhibition ([2]; at 33.0 µM) of 8%. The growth inhibition ([2]; at 100.0 µM) was 19%, the growth inhibition ([3]; at 1.2 µM) was -11% and the growth inhibition ([3]; at 3.7 µM) was 3%. The growth inhibition ([3]; at 11.0 µM) was -4%, the growth inhibition ([3]; at 33.0 µM) was -4% and the growth inhibition ([3]; at 100.0 µM) was 38%. For the same molecule, the growth inhibition ([4]; at 1.2 µM) was -19%, the growth inhibition ([4]; at 3.7 µM) was 8% and the growth inhibition ([4]; at 11.0 µM) was 9%. For the same molecule, the growth inhibition ([4]; at 33.0 µM) was 12%, the growth inhibition ([4]; at 100.0 µM) was 65% and the growth inhibition ([5]; at 1.2 µM) was 15%. For the same molecule, the growth inhibition ([5]; at 3.7 µM) was 10%, the growth inhibition [5, 17] was 46% and the growth inhibition ([5]; at 11.0 µM) was 8%. For the same molecule, the growth inhibition ([5]; at 33.0 µM) was 6%, the growth inhibition [5, 18] was 61% and the growth inhibition ([5]; at 50.0 µM) was 38.5%. The growth inhibition ([5]; at 100.0 µM) was 54%, the growth inhibition ([6]; at 1.2 µM) was 1% and the growth inhibition ([6]; at 3.7 µM) was -11%. It also gave a growth inhibition [6, 17] of 64%, a growth inhibition ([6]; at 11.0 µM) of -11% and a growth inhibition ([6]; at 33.0 µM) of -17%. It also gave a growth inhibition [6, 18] of 69%, a growth inhibition ([6]; at 50.0 µM) of 4.9% and a growth inhibition ([6]; at 100.0 µM) of 17%. The growth inhibition ([7]; at 1.2 µM) was -17%, the growth inhibition ([7]; at 3.7 µM) was -22% and the growth inhibition ([7]; at 11.0 µM) was -19%. It also gave a growth inhibition ([7]; at 33.0 µM) of -18%, a growth inhibition ([7]; at 100.0 µM) of 47% and a growth inhibition [8, 17] of -10%. For the same molecule, the growth inhibition [8, 18] was 84% (active), the growth inhibition ([8]; at 50.0 µM) was 26.4% and the growth inhibition ([9]; at 1.2 µM) was 4%. For the same molecule, the growth inhibition ([9]; at 3.7 µM) was 16%, the growth inhibition ([9]; at 11.0 µM) was -4% and the growth inhibition ([9]; at 33.0 µM) was -7%. For the same molecule, the growth inhibition ([9]; at 100.0 µM) was -3%, the growth inhibition [10, 17] was 33% and the growth inhibition [10, 18] was 92% (active). The growth inhibition ([10]; at 50.0 µM) was 42.5%, the growth inhibition ([11]; at 1.2 µM) was -6% and the growth inhibition ([11]; at 3.7 µM) was 6%. For the same molecule, the growth inhibition [11, 17] was 19%, the growth inhibition ([11]; at 11.0 µM) was 10% and the growth inhibition ([11]; at 33.0 µM) was 0%. For the same molecule, the growth inhibition [11, 18] was 79% (active), the growth inhibition ([11]; at 50.0 µM) was 70.8% (active) and the growth inhibition ([11]; at 100.0 µM) was 53%. For the same molecule, the growth inhibition ([12]; at 1.2 µM) was -14%, the growth inhibition ([12]; at 3.7 µM) was -11% and the growth inhibition ([12]; at 11.0 µM) was -26%. For the same molecule, the growth inhibition ([12]; at 33.0 µM) was 6%, the growth inhibition ([12]; at 100.0 µM) was 47% and the growth inhibition ([15]; at 1.2 µM) was -7%. For the same molecule, the growth inhibition ([15]; at 3.7 µM) was 24%, the growth inhibition ([15]; at 11.0 µM) was 19% and the growth inhibition ([15]; at 33.0 µM) was 34%. It also gave a growth inhibition ([15]; at 100.0 µM) of 59%, a growth inhibition [16, 17] of 52% and a growth inhibition [16, 18] of 48%. For the same molecule, the growth inhibition ([16]; at 50.0 µM) was 65.7%, the growth inhibition ([14]; at 1.2 µM) was -13% and the growth inhibition ([14]; at 3.7 µM) was -28%. The growth inhibition ([14]; at 11.0 µM) was -23%, the growth inhibition ([14]; at 33.0 µM) was -16% and the growth inhibition ([14]; at 100.0 µM) was 36%.
